Records with an inconclusive call do not appear. Activity calls are given as the source filed them. Calls come from the whole dose curve; as a rule, active = well fitted inhibition curve with a large enough effect; inconclusive = small, poorly fitted or top-dose-only effect; inactive = flat fitted curve, though single readings scatter.
Assays:
[1] = target: Ubiquitin carboxyl-terminal hydrolase 1 (Homo sapiens) (UniProt O94782); test: Inhibitors of USP1/UAF1: Pilot qHTS (AID 504865);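 note: rhodamine fluorescence freed from ubiquitin-rhodamine substrate followed over time; top concentration of the series differs between compounds; % is set by controls: 0 for no effect and ±100 for the full control effect; nearly all actives have a fitted effect of over 35% in size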
How it was run: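 Kinetic fluorescence assay: 1nM USP1/UAF1, 15 min compound preincubation, then 150nM Ub-Rho; 480/540 nm.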

7G8 = test: qHTS profiling for inhibitors of Plasmodium falciparum proliferation (AID 504749); note: nearly all actives have a fitted effect of over 60% in size; note: potency is the fitted concentration of half-maximal effect; settings: P. falciparum in erythrocytes, SYBR Green DNA, 72 h; series mostly up to 28.7 µM
How it was run: (§1)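 P. falciparum-infected erythrocytes (0.3% parasitemia, 2.5% hematocrit) incubated with compound 72 h at 37 C, 5% CO2. Parasite DNA detected by SYBR Green after lysis, overnight at room temperature; normalised to 0.29 uM artemisinin and DMSO.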

C2A = test: as above; settings: P. falciparum in erythrocytes, SYBR Green DNA, 72 h; series mostly up to 28.7 µM
How it was run: as §1

CP191 = test: as above; settings: P. falciparum in erythrocytes, SYBR Green DNA, 72 h; series mostly up to 28.7 µM
How it was run: as §1

CP217 = test: as above; settings: P. falciparum in erythrocytes, SYBR Green DNA, 72 h; series mostly up to 28.7 µM
How it was run: as §1

CP247 = test: as above; settings: P. falciparum in erythrocytes, SYBR Green DNA, 72 h; series mostly up to 28.7 µM
How it was run: as §1

CP250 = test: as above; settings: P. falciparum in erythrocytes, SYBR Green DNA, 72 h; series mostly up to 28.7 µM
How it was run: as §1

CP260 = test: as above; settings: P. falciparum in erythrocytes, SYBR Green DNA, 72 h; series mostly up to 28.7 µM
How it was run: as §1

CP291 = test: as above; settings: P. falciparum in erythrocytes, SYBR Green DNA, 72 h; series mostly up to 28.7 µM
How it was run: as §1

DIV30 = test: as above; settings: P. falciparum in erythrocytes, SYBR Green DNA, 72 h; series mostly up to 28.7 µM
How it was run: as §1

P94_40 = test: as above; settings: P. falciparum in erythrocytes, SYBR Green DNA, 72 h; series mostly up to 28.7 µM
How it was run: as §1

PAD = test: as above; settings: P. falciparum in erythrocytes, SYBR Green DNA, 72 h; series mostly up to 28.7 µM
How it was run: as §1

SC27B = test: as above; settings: P. falciparum in erythrocytes, SYBR Green DNA, 72 h; series mostly up to 28.7 µM
How it was run: as §1

TAB113 = test: as above; settings: P. falciparum in erythrocytes, SYBR Green DNA, 72 h; series mostly up to 28.7 µM
How it was run: as §1

TAB165 = test: as above; settings: P. falciparum in erythrocytes, SYBR Green DNA, 72 h; series mostly up to 28.7 µM
How it was run: as §1

3D7 = test: as above; settings: P. falciparum in erythrocytes, SYBR Green DNA, 72 h; series mostly up to 28.7 µM
How it was run: as §1

ATS95 = test: as above; settings: P. falciparum in erythrocytes, SYBR Green DNA, 72 h; series mostly up to 28.7 µM
How it was run: as §1

CP335 = test: as above; settings: P. falciparum in erythrocytes, SYBR Green DNA, 72 h; series mostly up to 28.7 µM
How it was run: as §1

DIV14 = test: as above; settings: P. falciparum in erythrocytes, SYBR Green DNA, 72 h; series mostly up to 28.7 µM
How it was run: as §1

DIV17 = test: as above; settings: P. falciparum in erythrocytes, SYBR Green DNA, 72 h; series mostly up to 28.7 µM
How it was run: as §1

Chain of Ubiquitin carboxyl-terminal hydrolase 1 (Homo sapiens) (O94782 whole entry, looked up): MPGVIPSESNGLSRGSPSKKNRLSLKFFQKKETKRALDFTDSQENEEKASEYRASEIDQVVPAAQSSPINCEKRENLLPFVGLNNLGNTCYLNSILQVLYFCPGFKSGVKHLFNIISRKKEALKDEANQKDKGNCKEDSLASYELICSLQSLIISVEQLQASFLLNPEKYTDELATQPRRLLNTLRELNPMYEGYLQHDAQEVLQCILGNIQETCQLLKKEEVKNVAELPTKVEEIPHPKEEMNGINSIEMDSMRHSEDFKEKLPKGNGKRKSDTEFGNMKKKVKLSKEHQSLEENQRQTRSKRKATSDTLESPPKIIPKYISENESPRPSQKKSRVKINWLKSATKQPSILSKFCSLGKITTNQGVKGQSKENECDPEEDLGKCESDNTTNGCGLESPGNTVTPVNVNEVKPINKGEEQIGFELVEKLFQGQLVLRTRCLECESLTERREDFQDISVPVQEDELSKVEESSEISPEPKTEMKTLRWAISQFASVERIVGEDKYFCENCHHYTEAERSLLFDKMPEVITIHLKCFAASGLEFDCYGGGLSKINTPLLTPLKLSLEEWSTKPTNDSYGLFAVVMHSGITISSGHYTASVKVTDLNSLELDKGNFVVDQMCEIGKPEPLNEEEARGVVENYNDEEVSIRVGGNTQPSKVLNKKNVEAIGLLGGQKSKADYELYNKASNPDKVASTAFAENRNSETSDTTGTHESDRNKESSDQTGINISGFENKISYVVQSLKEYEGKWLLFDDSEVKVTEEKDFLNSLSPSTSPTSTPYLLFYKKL

CC1OC(OC2C(O)CC(OC3C(O)CC(OC4CCC5(C)C(CCC6C5CCC5(C)C(C7=CC(=O)OC7)CCC65O)C4)OC3C)OC2C)CC(O)C1O (centres undefined)
active: Potency (7G8) 12.6 µM
inactive: Potency [1] | Potency (C2A) | Potency (CP191) | Potency (CP217) | Potency (CP247) | Potency (CP250) | Potency (CP260) | Potency (CP291) | Potency (DIV30) | Potency (P94_40) | Potency (PAD) | Potency (SC27B) | Potency (TAB113) | Potency (TAB165)

C/C(=C(/CCOC(=O)C(C)C)SS/C(CCOC(=O)C(C)C)=C(\C)N(C=O)Cc1cnc(C)nc1N)N(C=O)Cc1cnc(C)nc1N
inactive: Potency [1] | Potency (3D7) | Potency (7G8) | Potency (ATS95) | Potency (C2A) | Potency (CP217) | Potency (CP247) | Potency (CP250) | Potency (CP260) | Potency (CP291) | Potency (CP335) | Potency (DIV14) | Potency (DIV17) | Potency (DIV30) | Potency (P94_40) | Potency (PAD) | Potency (SC27B) | Potency (TAB113) | Potency (TAB165)

CCC1OC(=O)C[C@H](O)C(C)[C@@H](O[C@@H]2OC(C)C(O)C(N(C)C)C2O)C(CCN2CC(C)CC(C)C2)CC(C)C(=O)/C=C/C(C)=C\[C@@H]1COC1OC(C)C(O)C(OC)C1OC (some centres undefined)
active: Potency (C2A) 10 µM | Potency (CP191) 6.31 µM | Potency (CP260) 11.2 µM | Potency (CP335) 9.53 µM
inactive: Potency [1] | Potency (3D7)

C#C[C@]1(O)CC[C@H]2[C@H]3[C@H](CC[C@@]21C)C1=C(CC(=O)CC1)C[C@@H]3C
inactive: Potency (3D7) | Potency (ATS95) | Potency (C2A) | Potency (CP191) | Potency (CP217) | Potency (CP250) | Potency (CP260) | Potency (CP291) | Potency (CP335) | Potency (DIV14) | Potency (P94_40) | Potency (PAD) | Potency (SC27B) | Potency (TAB113) | Potency (TAB165)

CC[C@H]1OC(=O)[C@H](C)C(=O)[C@H](C)[C@@H](OC2O[C@H](C)C[C@H](N(C)C)[C@@H]2O)[C@@](C)(OC)C[C@@H](C)C(=O)[C@@H](C)C2N(CCCCn3cnc(-c4cccnc4)c3)C(=O)O[C@@]21C (some centres undefined)
active: Potency (7G8) 7.94 µM | Potency (DIV14) 12 µM | Potency (DIV17) 13.5 µM | Potency (PAD) 11.2 µM
inactive: Potency (C2A) | Potency (CP247) | Potency (CP250) | Potency (CP291)

C[C@]12CCC(=O)C=C1[C@@H]1C[C@H]1[C@H]1[C@@H]3[C@@H]4C[C@H]4[C@@]4(CCC(=O)O4)[C@@]3(C)CC[C@@H]12
inactive: Potency [1] | Potency (ATS95) | Potency (C2A) | Potency (CP191) | Potency (CP217) | Potency (CP247) | Potency (CP250) | Potency (CP260) | Potency (CP291) | Potency (CP335) | Potency (DIV17) | Potency (P94_40) | Potency (SC27B) | Potency (TAB113) | Potency (TAB165)

COC(=O)C1[C@@H](OC)C(OC(=O)COc2ccc(OC)cc2)C[C@@H]2CN3CCc4c([nH]c5cc(OC)ccc45)[C@H]3C[C@H]12 (some centres undefined)
active: Potency (3D7) 10 µM | Potency (7G8) 7.94 µM | Potency (CP217) 11.2 µM | Potency (CP335) 12 µM | Potency (DIV14) 7.57 µM | Potency (DIV17) 6.75 µM | Potency (DIV30) 8.49 µM | Potency (PAD) 11.2 µM | Potency (TAB165) 12.6 µM
inactive: Potency [1]

O=C(NC(CO)C(O)c1ccc([N+](=O)[O-])cc1)C(Cl)Cl (centres undefined)
inactive: Potency [1] | Potency (ATS95) | Potency (DIV17) | Potency (DIV30) | Potency (PAD) | Potency (SC27B)
active: Potency (CP291) 3.01 µM | Potency (CP335) 4.78 µM

O=C(O)c1ccccc1-c1c2ccc(=O)cc-2oc2cc(O)ccc12
inactive: activity change, negative = inhibition [1] -94.3% [at 11.4 µM] | Potency (CP291)

CC1=C(/C=C/C(C)=C\C=C\C(C)=C\C=C\C=C(C)\C=C\C=C(C)\C=C\C2=C(C)C[C@@H](O)CC2(C)C)C(C)(C)C[C@H](O)C1
active: Potency (7G8) 1.26 µM | Potency (CP260) 10 µM | Potency (CP335) 15.1 µM | Potency (DIV14) 12 µM | Potency (DIV17) 13.5 µM | Potency (PAD) 14.1 µM | Potency (TAB165) 11.2 µM
inactive: Potency (CP191) | Potency (CP291) | Potency (TAB113)

C[C@@H]1CC2[C@@H]3C[C@H](F)C4=CC(=O)C(Cl)=C[C@]4(C)[C@@]3(F)[C@H](O)C[C@]2(C)[C@@]1(O)C(=O)CO (some centres undefined)
active: Potency (7G8) 8.91 µM
inactive: Potency (3D7) | Potency (CP217) | Potency (CP250) | Potency (CP291) | Potency (CP335) | Potency (DIV30) | Potency (SC27B)

CCN(CC)CCOCCOC(=O)C(CC)(CC)c1ccccc1 (tested in a mixture with another compound)
inactive: Potency [1] | Potency (3D7) | Potency (ATS95) | Potency (CP247) | Potency (PAD)
active: Potency (7G8) 5.62 µM | Potency (CP191) 10 µM | Potency (DIV14) 1.9 µM | Potency (DIV17) 1.51 µM

C=C1CC[C@H](O)C/C1=C/C=C1\CCC[C@]2(C)[C@@H]([C@H](C)CC[C@@H](O)C(C)(C)O)CC[C@@H]12
active: Potency (7G8) 8.91 µM | Potency (DIV14) 13.5 µM | Potency (DIV17) 13.5 µM | Potency (DIV30) 13.5 µM | Potency (SC27B) 11.2 µM | Potency (TAB165) 14.1 µM

CCC1OC(=O)C[C@@H](O)[C@H](C)[C@@H](OC2OC(C)CC(N(C)C)C2O)[C@@H](CC=O)C[C@@H](C)C(=O)/C=C/[C@]2(C)OC2C1C (some centres undefined)
active: Potency (7G8) 4.47 µM | Potency (CP335) 1.2 µM
inactive: Potency [1]

C=C1N[C@]2(C(=O)COC(C)=O)[C@@H](C[C@H]3[C@@H]4CCC5=CC(=O)C=C[C@]5(C)[C@H]4[C@@H](O)C[C@@]32C)O1
inactive: Potency [1] | Potency (CP247) | Potency (DIV14) | Potency (DIV17) | Potency (PAD)

Cc1cncc(C(=O)O)[n+]1[O-]
inactive: Potency [1] | Potency (3D7) | Potency (7G8) | Potency (ATS95) | Potency (CP260) | Potency (CP291) | Potency (CP335) | Potency (DIV14) | Potency (DIV17) | Potency (DIV30) | Potency (P94_40) | Potency (PAD) | Potency (SC27B) | Potency (TAB113)

CCC(=O)OC1C(N(C)C)CC(C)O[C@H]1O[C@H]1[C@H](C)[C@@H](O[C@H]2CC(OC)[C@@H](O)C(C)O2)[C@H](C)C(=O)O[C@@H](CC)[C@](C)(O)[C@@H](O)[C@H](C)C(=O)[C@@H](C)C[C@]1(C)O (some centres undefined)
inactive: Potency [1] | Potency (3D7) | Potency (7G8) | Potency (ATS95) | Potency (CP260) | Potency (CP291) | Potency (DIV14) | Potency (DIV30) | Potency (PAD) | Potency (SC27B) | Potency (TAB113)

C=CCN1CC(C(=O)N(CCCN(C)C)C(=O)NCC)CC2c3cccc4[nH]cc(c34)CC21 (centres undefined)
active: Potency (7G8) 10 µM | Potency (DIV14) 15.1 µM | Potency (DIV17) 13.5 µM
inactive: Potency [1] | Potency (CP250) | Potency (DIV30)

COc1ccc(CC(C)NCC(O)c2ccc(O)c(NC=O)c2)cc1 (centres undefined)
inactive: Potency [1]

C=C1CCC(O)C/C1=C/C=C1\CCC[C@]2(C)[C@@H]([C@H](C)/C=C/[C@H](C)C(C)C)CC[C@@H]12 (some centres undefined)
inactive: Potency (3D7) | Potency (CP260) | Potency (CP291) | Potency (CP335) | Potency (DIV14) | Potency (DIV17) | Potency (DIV30)
active: Potency (7G8) 10 µM

— PubChem BioAssay (NCATS)
